The nature of the assay: yeast superoxide dye artefact check – S. cerevisiae BY4741, flow cytometry, artefact control for yeast caloric restriction mimetic project (AID 435000).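 Also: percent of the mean fluorescence averaged over all compound wells on the plate; lower means stronger quenching of DHE signal or ROS scavenging.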 To be noted: S. cerevisiae BY4741, DHE fluorescence, at 10 µM, active compounds read low. Background: In flow cytometry, cells or beads pass a laser one at a time.

The other results are listed elsewhere or left out. Active and inactive are the calls of the source.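 The calls were made as follows: active = fluorescence response below 15%; inactive = the rest.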

Take `CN1CCN(C(=S)SCC(=O)Nc2ccc(Cl)cc2C(=O)c2ccccc2)CC1`: the fluorescence response is 104% (inactive).
`C[C@]12CCC3C(CC[C@H]4C[C@@H](O)CC[C@]34C)C1C[C@@H](O)[C@H]2O` (some centres not stated): the fluorescence response was 99% (inactive).
